# Wnt act: activators of Wnt/beta-catenin signaling | activation, % at 9.35 µM | Wnt/beta-catenin reporter cell assay, activator, plate reader | 300,000 compounds, 1.2% hits; in the data active = activation above about 30%, passing the limit was not always enough; inconclusive = no clear call, values can overlap the other calls;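 note: 0% = neutral control wells and 100% = positive control wells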
# MITF act: MITF TRPM1 promoter activation in melanoma cells. 300,000 compounds, 0.75% hits. activation, % at 12.5 µM. SK-MEL-5 TRPM1-promoter luciferase, 24 h; % of positive control, neutral wells = 0;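 active = mean activation of at least 80% with every replicate also reaching 80%; inconclusive = mean reaches 80% but some replicate falls short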;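 note: 0% = neutral control wells and 100% = parthenolide positive control wells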
# Rtt109 HAT inh: blocks Candida albicans Rtt109/Vps75 acetyltransferase activity | 330,000 compounds, 0.16% hits | purified Rtt109/Vps75, ThioGlo CoA-SH fluorescence, 4 h | Q5AAJ8 | inhibition, % at 34.9 µM | AID 540336;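 active = inhibition of at least 50% in every replicate; inconclusive = best replicate reaches 50% inhibition but some replicates fall short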
# Target sequence (Q5AAJ8 whole entry, looked up): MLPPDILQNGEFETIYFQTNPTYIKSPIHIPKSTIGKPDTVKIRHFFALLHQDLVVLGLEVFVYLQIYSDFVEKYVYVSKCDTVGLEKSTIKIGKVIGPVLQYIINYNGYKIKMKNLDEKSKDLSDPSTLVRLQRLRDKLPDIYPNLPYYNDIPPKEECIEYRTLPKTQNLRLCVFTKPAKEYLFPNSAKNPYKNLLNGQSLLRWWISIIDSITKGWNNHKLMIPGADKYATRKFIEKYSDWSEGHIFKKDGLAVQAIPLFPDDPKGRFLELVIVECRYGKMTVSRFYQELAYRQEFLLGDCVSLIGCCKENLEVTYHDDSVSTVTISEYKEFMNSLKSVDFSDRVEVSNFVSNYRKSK
# Statin myotox sup: suppressors of simvastatin-induced myotoxicity in C2C12 myotubes. ATP luminescence, 48 h; scaled: DMSO 0, geranylgeraniol control 100. 330,000 compounds, 0.78% hits. rescue of ATP level, % at 7.49 µM;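 active = mean ATP rescue above about 67%, or every replicate alone reaching that limit, limit read from the data, passing the limit was not always enough; inconclusive = no clear call, values can overlap the other calls; inactive = mean under the limit and some replicate under it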;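 note: myotubes were challenged with 10 µM simvastatin during compound exposure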
# esBAF inh: blocks esBAF chromatin remodeling in mouse ES cells; 350,000 compounds, 2% hits; reporter increase, % at 12.5 µM; Bmi1-luciferase knock-in reporter, 24 h; 100% = twice the neutral-well signal; in the data active = activation above about 40%; inconclusive = no clear call, values can overlap the other calls;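 note: 0% = median of the plate's neutral control wells and 100% = double that signal; a rise in the Bmi1 reporter signal indicates esBAF inhibition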
# esBAF Ring1 qPCR: esBAF inhibition confirmed by Ring1 de-repression; mouse ESC E14, Ring1 mRNA RT-qPCR fold change; 550 tested, under 10 active; fold change at 33 µM; shares compounds with esBAF inh;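 active = Ring1 gene expression raised more than 2-fold over untreated cells in both replicates at either tested dose; inconclusive = only one replicate above 2-fold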;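 note: Ring1 transcript normalised to actin housekeeping signal by TaqMan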
# Fgf4 repress: represses Fgf4 in mouse ESCs, confirming esBAF inhibition. 550 compounds, 4% hits. mouse ESC E14, Fgf4 mRNA qPCR fold change; hits give low values. shares compounds with esBAF inh. AID 743177. Fgf4 expression fold change at 33 µM;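 active = Fgf4 expression under 0.8 fold of control in both repeat measurements at one or both tested doses; inconclusive = under 0.8 fold in just a single repeat measurement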;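 note: Fgf4 transcript normalised to actin in duplex TaqMan qPCR; cells exposed to compound for 24 h before lysis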
# Bmi1 derepress: esBAF inhibition confirmed by Bmi1 de-repression; shares compounds with esBAF inh; mouse ESE14 ES cells, Bmi1 mRNA qPCR fold; hits give high values; fold change at 33 µM; 550 tested, under 10 active;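 active = Bmi1 expression fold change above 6 at either tested concentration, seen in replicate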;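 note: higher fold means more Bmi1 de-repression and stronger esBAF inhibition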
# A549 cytotox: cytotoxicity in A549 cells; 550 tested, under 10 active; cell viability change % (negative = cytotoxic), % at 25 µM, hits read low; plate reader; shares compounds with esBAF inh; AID 743188; call rule not given here
# HepG2 cytotox SP: HepG2 cell cytotoxicity at single point; shares compounds with esBAF inh; activity change, negative = inhibition, % at 25 µM; plate reader; hits give low values; 550 compounds, 4% hits; in the data active = activity change below about -50%
# HEK293 tox SP: HEK293 cell cytotoxicity at single point. 550 compounds, 3% hits. activity change, negative = inhibition, % at 25 µM, hits read low. shares compounds with esBAF inh. plate reader; in the data active = activity change below about -38%, passing the limit was not always enough
# Starred values were filed as active, the others as inactive; u = inconclusive; x = no result shown. This is a sample that favours compounds with a hit; in the whole collection about 3.1% have one here.
SMILES,Wnt act,MITF act,Rtt109 HAT inh,Statin myotox sup,esBAF inh,esBAF Ring1 qPCR,Fgf4 repress,Bmi1 derepress,A549 cytotox,HepG2 cytotox SP,HEK293 tox SP
O=C(Nc1ccc2ccccc2c1)c1cccc2ccccc12,-3,32,-2,3,77*,1.1,0.95,1.8,-9,22,-11
Cc1ccc(NC(=O)C2CCCN(C(=O)c3ccc(Cl)cc3)C2)cc1C (stereo not given),8,64,13,-4,69*,0.98,1.1,1.5,-7,-29,-32
O=C(CN1C(=O)NC2(CCCC2)C1=O)N1CCN(S(=O)(=O)c2ccc(Cl)cc2)CC1,-2,1,-2,x,x,x,x,x,x,x,x
CC(=O)Nc1ccc(CNc2nc3cc(-c4ccc(F)cc4)sc3c(=O)n2C)cc1,2,x,x,6,68*,1.1,1,2.4,-1,9,-27
COc1cccc(OCc2cc(C(=O)N(C)Cc3nc4ccccc4[nH]3)no2)c1,25,66,-3,-16,69*,1.3,u,1.7,-2,-23,-18
COCC(=O)N1[C@@H]2CN(C(=O)NC(C)C)c3ccccc3[C@@H]2[C@@H]1CO,x,x,x,-8,-5,x,x,x,x,x,x
O=C(Nc1cccc(Cl)c1Cl)c1ccc(-c2ccccc2)cc1,x,17,10,-12,74*,1.1,0.95,1.7,3,19,10
O=c1c2ccccc2sc2ccccc12,14,36,-11,0,57*,0.96,1,2,-13,7,-14
COC(=O)c1ccc(NC(=O)CSc2nc3ccccc3c(=O)[nH]2)cc1,-5,-7,9,-5,3,x,x,x,x,x,x
COc1ccc(-c2nc(Cc3ccc(Cl)cc3)no2)cc1OC,x,1,1,x,x,x,x,x,x,x,x
Clc1ccc(-c2csc(N3CCSCC3)n2)cc1,9,46,-21,-1,76*,0.99,0.87,1.7,-7,-11,-11
O=C(c1ccc(Cl)cc1)c1cnc(-c2ccc(Cl)cc2)s1,x,73,-5,2,63*,1.2,1.1,1.2,-9,-47,0
O=C(Nc1ccc2c(c1)COC2=O)c1ccc(Cl)c(Cl)c1,16,52,-6,-4,75*,1.3,1.1,1,-14,-32,-12
CO[C@@H]1CN(C)C(=O)c2cc(NC(=O)Cc3ccccc3)ccc2OC[C@H](C)N(C(C)=O)C[C@@H]1C,x,x,x,-9,-2,x,x,x,x,x,x
O=c1cc(-c2ccccc2)c2ccccc2[nH]1,1,x,7,-10,8,x,x,x,x,x,x
COc1ccc(NC(=O)c2ccc3ccccc3c2OC)cc1,-1,x,-2,-16,75*,1.1,0.93,2.3,0,-33,-6
CN1C(=O)c2cc(NS(=O)(=O)c3ccc(Cl)cc3)ccc2OC[C@@H]2O[C@@H](CC(=O)N3CCc4ccccc4C3)CC[C@@H]21,x,x,x,40,15,x,x,x,x,x,x
CNC(=O)C[C@@H]1CC[C@@H]2[C@H](COc3ccc(NC(=O)C4CC4)cc3C(=O)N2C)O1,x,x,x,1,-1,x,x,x,x,x,x
CCOC(=O)c1cnc2c(c(C)nn2C)c1Oc1cc(Cl)cc(Cl)c1,-1,-3,4,4,-6,x,x,x,x,x,x
COc1cc(OC)c(OC)cc1/C=C1\CCC(C2CCCC2)C1=O (stereo not given),0,2,-7,-2,-7,x,x,x,x,x,x
Cc1ccc(NC(=O)NC2CCCCCCC2)cc1C,20,63,12,5,61*,1.5,0.94,1.6,10,4,1
COc1ccc(C2CC2/C(=N/OC(=O)c2cccs2)c2ccccc2)cc1 (stereo not given),20,x,0,x,68*,1.2,1,1.6,-8,-21,-7
Cc1noc(C)c1NC(=O)N(C)C[C@@H]1Oc2c(NC(=O)C3CC3)cccc2C(=O)N([C@@H](C)CO)C[C@@H]1C,x,x,x,-3,-3,x,x,x,x,x,x

# Screening data: PubChem BioAssay, Broad Institute
